From PubChem BioAssay AID1981 (Southern Research Specialized Biocontainment Screening …, 2009) come the findings set out here.

The whole screen tested about 2,200 compounds, of which about 480 (22%) were called active. How the calls were made is not given here. These entries were drawn from the full list. Entries with a potency or affinity are not part of this list.

The experiment in a line: S. Typhimurium GFP fluorescence modified counterscreen for PhoP regulon inhibitor project dose response (AID 1981). The following applies: 4 h; series mostly up to 150 µM.
For the compound `O=C1CC(c2ccco2)CC(O)=C1C=Nc1cc(Cl)cc(Cl)c1` (stereo not drawn), the call was inactive. Regarding `Cc1cccc(NC(=O)c2cc(N3C(=O)CCC3=O)ccc2Cl)n1`, the outcome was inactive. As for `Cc1oc(CC(C)C)c(CN2CCCC2)c1C(=O)O`, the result was inactive. The entry for `Cn1ncc(N=Cc2ccccc2O)c1C(=O)Nc1ccccc1` is “inactive”; for `O=C(Cc1cccs1)Nc1nc2c(s1)CCCC2` it is “inactive”; for `Cn1cccc1C1NC(=O)c2c(sc3c2CCC(C(C)(C)C)C3)N1` (stereo not drawn) it is “inactive”. In the case of `Cc1c(NS(=O)(=O)c2ccc(N(C)C3CCCCC3)c([N+](=O)[O-])c2)c(=O)n(-c2ccccc2)n1C`, the compound was classed as inactive. The entry for `CCCCOc1ccc(NC(=O)Nc2nnc(C)s2)cc1` is “inactive”; for `COc1cccc2[nH]c3c(N4CCN(Cc5ccc6c(c5)OCO6)CC4)ncnc3c12` it is “inactive”. The entry for `O=C(NCc1cccs1)Nc1cccs1` is “inactive”; for `O=C1C2CCCN2c2ccc(S(=O)(=O)N3CCOCC3)cc2N1Cc1ccccc1F` (stereo not drawn) it is “inactive”.

`O=C(c1cccc(S(=O)(=O)N2CCOCC2)c1)N1CCCC1`: the compound was called inactive.

Turning to `Cc1ccc(/C=C/C(=O)c2ccccc(=O)c2O)cc1C`, the call was inactive. The entry for `O=C(CSc1nncs1)Nc1ccc2c(c1)OCCO2` is “inactive”; for `Cc1cccc(C)c1Nc1nnc(SCC(=O)Nc2sccc2C#N)s1` it is “inactive”; for `COc1ccccc1N1CCN(C/C(O)=C(\C#N)c2nc(-c3ccccc3)cs2)CC1` it is “inactive”. For the compound `O=C(CCN1CCN(c2ccc(F)cc2)CC1)Nc1ccccc1F`, the outcome was inactive.

Consider `COc1ccc(CN2CCOCC2)cc1Br`, for which the compound was called inactive. The entry for `Cc1sc(NC(=O)c2ccco2)c(CN2CCN(c3ccc(F)cc3)CC2)c1C` is “inactive”. The entry for `COc1ccc(C(=O)Oc2c(CN3CCOCC3)cc(Cl)c3cccnc23)cc1` is “inactive”; for `CNc1ncc(Cc2ccccc2)s1` it is “inactive”; for `COC(=O)c1[nH]c2ccc(C)cc2c1NC(=O)Nc1ccc(OC)cc1` it is “inactive”. The entry for `CC(=O)Nc1ccc(S(=O)(=O)N2CCC(n3cnc4cc(F)ccc43)CC2)cc1` is “inactive”. As for `CC(=O)c1c(C)n([O-])c2ccccc2[n+]1=O`, the outcome was inactive.

With `O=C(CSc1nc2[nH]ncc2c(=O)[nH]1)N1CCCCC1`, the call was inactive. The entry for `Cc1ccc2nc(C(F)OC(F)(F)F)[nH]c2c1` (stereo not drawn) is “inactive”; for `Nc1cccc(-c2nc3ccc(N)cc3s2)c1` it is “inactive”.

For `O=[N+]([O-])/C=C/c1cc2ccccc2[nH]1`, the call was inactive. The entry for `CCN(CC)CCN(Cc1cc2cc3c(cc2[nH]c1=O)OCCO3)C(=O)NC1CCCCC1` is “inactive”; for `c1ccc(Oc2cc(-c3ccccc3)ncn2)cc1` it is “inactive”; for `COc1ccc(CN2C(=O)Cc3c2nc(N)c2c(N)nc(N4CCCCC4)c(C#N)c32)cc1` it is “inactive”. The entry for `C=COC(=O)CSc1snc(SCC(=O)OC)c1C#N` is “inactive”; for `Cc1cccc2nc(CSc3nc4ccccc4o3)cn12` it is “inactive”; for `O=C(CSCc1ccccc1)Nc1ccc2c(c1)OCO2` it is “inactive”. The entry for `O=C(Cc1ccccc1)NC1c2ccccc2-c2ccccc21` is “inactive”; for `O=C(NCc1ccco1)C1CC(=O)N(CCc2ccccc2)C1` (stereo not drawn) it is “inactive”.

For the compound `Cn1cccc1CC(=O)NNC(=S)Nc1ccc(Cl)cc1`, the compound was called inactive. The entry for `NC1=NC(=Nc2ccc(Br)cc2)c2ccccc21` is “inactive”; for `N#C/C=C(/N)c1ccc(Br)cc1` it is “inactive”; for `O=c1c(Cl)c(Cl)cnn1-c1ccccc1` it is “inactive”.

As to `O=C(Cc1cn2ccsc2n1)Nc1ccccc1Oc1ccccc1`, the result was inactive.

As for `N#CC1=C(N)N=C(SCc2cccc3ccccc23)C(C(N)=O)C12CCCCC2` (stereo not drawn), the result was inactive. The entry for `CCCCn1c(/N=C/c2ccccc2NS(=O)(=O)c2ccc(C)cc2)nc2ccccc21` is “inactive”; for `CCOC(=O)C1=C(c2ccccc2)NC(SC)=C(C#N)C1c1ccco1` (stereo not drawn) it is “inactive”. The entry for `FC(F)(F)c1cccc(NC(=S)NCCN2CCOCC2)c1` is “inactive”; for `Nc1nc(CSc2nc3ccccc3[nH]2)nc(N2CCOCC2)n1` it is “inactive”; for `CN1/C(=C\C=N\NC(=O)c2ccccc2Br)C(C)(C)c2ccccc21` it is “inactive”. The entry for `CC(C)=CCN1CCN(Cc2ccoc2)CC1CCO` (stereo not drawn) is “inactive”. On to `COc1ccc(N2C(=O)[C@@H]3[C@H](C2=O)[C@H]2c4ccccc4C=CN2[C@@H]3C(=O)Nc2ccccc2)cc1`, for which the result was inactive.

Regarding `COc1ccc(C(C(=O)NC2CCCC2)N(C(=O)c2ccoc2C)c2cc(C)cc(C)c2)cc1` (stereo not drawn), the result was inactive. The entry for `Cc1cc(C)nc(Nc2ccc(N3CCCC3)cc2)n1` is “inactive”. As for `Cc1ccc(Nc2nc(N)nc(CC#N)n2)cc1`, the compound was classed as inactive.

As for `CSc1nnc(NC(=O)CCc2ccccc2)s1`, the compound was classed as inactive.

As to `CCOC(=O)C(C)/C(C)=N/NC(=O)c1cc2ccccc2cc1O` (stereo not drawn), the call was inactive. Consider `CCN(CC)CCOc1ccc2c(c1)C(=NNC(=O)c1ccccn1)c1cc(OCCN(CC)CC)ccc1-2`, for which the result was inactive. In the case of `O=C1CC(N2CCN(Cc3ccccc3)CC2)C(=O)N1c1ccccc1` (stereo not drawn), the call was inactive. Take `NC(=O)c1c(N)sc2c1CCCCC2`: the call was inactive. The entry for `COc1cccc(C2CC(c3ccccc3OC)n3nc(N)nc3N2)c1` (stereo not drawn) is “inactive”.

As for `COc1ccc(CC(=O)n2nc(-c3ccccc3)nc2NCc2ccco2)cc1`, the result was inactive.

As to `CCn1c(Cc2ccccc2)nnc1SCC(=O)Nc1ccc(S(N)(=O)=O)cc1`, the compound was called inactive. The entry for `C/C(=N\NC(=O)c1c(Cl)c(C)nn1C)c1cccc(NC(=O)COc2ccc(Cl)cc2)c1` is “inactive”. The entry for `Cc1cccc(C)c1OCC(=O)Nn1c(COc2ccccc2)nc2ccccc2c1=O` is “inactive”; for `COc1cccc(/C=N/n2c(C)nc3ccccc3c2=O)c1O` it is “inactive”. The entry for `C=CCNC(=O)c1ccc(N(C)S(=O)(=O)c2ccc(OC)cc2)cc1` is “inactive”. In the case of `O=C(Nc1nc2ccc(SC(F)F)cc2s1)c1ccc2c(c1)S(=O)(=O)c1ccccc1C2=O`, the compound was classed as inactive. `Oc1ccc(Nc2nc(-c3cccs3)cs2)cc1`: the compound was classed as inactive. The entry for `COC(=O)c1cc(C)nc2c1C(=O)C(=O)C=C2N1CCOCC1` is “inactive”. The entry for `Nc1ccc(Nc2ccccc2N)cc1` is “inactive”.

Consider `Nc1ccc(Nc2ccccc2)c(Cl)c1`, for which the compound was classed as inactive.

`O=C(OCC(=O)c1ccc(S(=O)(=O)N2CCCC2)cc1)C1=COCCO1`: the compound was called inactive. The entry for `O=C(NC(NC(=S)Nc1ccc(Cl)c(Cl)c1)C(Cl)(Cl)Cl)c1ccco1` (stereo not drawn) is “inactive”. The entry for `O=C(NCc1ccco1)c1ccc(Br)s1` is “inactive”. The entry for `CCCCN(C)C(=O)c1cn(C)c2ccc(S(=O)(=O)N(C)C)cc2c1=O` is “inactive”. In the case of `CCOC(=O)c1cnc(SCC(=O)Nc2ccc(N3CCOCC3)c(Cl)c2)nc1N`, the compound was classed as inactive. The entry for `Cc1nc(NCc2ccc3c(c2)OCO3)c2oc3ccccc3c2n1` is “inactive”; for `COc1ccc(/C=C/C(=O)NCCc2nc3ccccc3[nH]2)cc1` it is “inactive”. The entry for `CCCCn1c(/N=C/c2c[nH]c3ccccc23)nc2ccccc21` is “inactive”. As to `O=C1CCc2cc(S(=O)(=O)N3CCN(c4cccc(Cl)c4)CC3)ccc2N1`, the compound was classed as inactive. The entry for `C=CCN(C(=O)c1cccc(S(=O)(=O)N2CCN(C)CC2)c1)c1nc(-c2ccccc2)cs1` is “inactive”. Turning to `O=C(CCC(=O)c1cccs1)OCC(=O)N1CCN(S(=O)(=O)c2ccccc2)CC1`, the outcome was inactive. The entry for `O=C1c2ccccc2C(=O)N1CCCc1nc2ccccc2c(=O)n1Cc1ccco1` is “inactive”. For `O=C(NCCc1cn2ccccc2n1)c1ccccc1F`, the call was inactive. The entry for `O=C(c1ccco1)[C@@H]1[C@@H]2C(=O)N(c3ccc(F)cc3)C(=O)[C@@H]2[C@H]2C=Cc3ccccc3N21` is “inactive”.

Regarding `Clc1ccc(-c2csc3ncnc(N4CCc5ccccc5C4)c23)cc1`, the compound was called inactive. On to `CCCCN(C(=O)NC(=O)Nc1nc2ccc(OC)cc2s1)S(C)(=O)=O`, for which the result was inactive.

Regarding `c1csc(C2Nc3ccccc3-c3nc4ccccc4n32)c1` (stereo not drawn), the call was inactive. The entry for `c1ccc(CSc2snnc2-c2ccccc2)cc1` is “inactive”. The entry for `O=C(Cc1c[nH]c2ccccc12)N/N=C/c1ccc(F)cc1` is “inactive”; for `O=c1[nH]c(NNC(=S)NCc2ccccc2)nc2c1C1(CCCCC1)Cc1ccccc1-2` it is “inactive”; for `CN(C(=O)c1cccc(C#N)c1)c1nnc(-c2cnccn2)s1` it is “inactive”.

In the case of `COc1ccc(-c2ccccc2)cc1NCc1ccccc1C`, the compound was classed as inactive. The entry for `CC(=O)Nc1cccc(-c2csc(Nc3cccc(C)n3)n2)c1` is “inactive”; for `CCOC(=O)C1=C(C)NC(=O)NC1c1ccsc1` (stereo not drawn) it is “inactive”; for `CCOC(=O)C(NC(=O)c1cccc(Cl)c1)(OCc1ccccc1)C(F)(F)F` (stereo not drawn) it is “inactive”. The entry for `Cc1ccc(C(=O)N2CC3(C(C)C)CN(C(=O)c4ccc(C)cc4)CC(C(C)C)(C2)C3=O)cc1` is “inactive”; for `CCn1c2ccccc2c2cc(/C=N/NC(=O)c3ccccc3)ccc21` it is “inactive”; for `CCN(CC)S(=O)(=O)c1cccc(C(=O)NC(Cc2c[nH]c3ccccc23)c2nnc3n2CCC3)c1` (stereo not drawn) it is “inactive”. The entry for `Cc1ccc(-n2c(C)cc(/C=N/NC(N)=S)c2C)cc1` is “inactive”; for `O=C(N/N=C/c1ccco1)c1cccc(S(=O)(=O)Nc2ccccc2Cl)c1` it is “inactive”.

For `O=C(/C=C\c1ccco1)Nc1nc(-c2ccccc2)cs1`, the compound was classed as inactive. The entry for `COc1cccc(OC)c1C(=O)NC(=S)Nc1cc(-c2nc3ccccc3[nH]2)ccc1Cl` is “inactive”; for `Cc1[nH]c2ccccc2c1/C=N/Nc1ccc(F)cc1F` it is “inactive”; for `N#Cc1nc(-c2cccs2)oc1NCCCN1CCOCC1` it is “inactive”. The entry for `c1ccc(Nc2cc(Nc3ccccc3)[nH]n2)cc1` is “inactive”; for `Oc1c(Br)cc(Br)cc1C=NCc1ccccc1` it is “inactive”; for `Cc1ccc(-n2sc3ccccc3c2=O)cc1S(=O)(=O)N1CCCCC1` it is “inactive”. The entry for `Cc1ccc(C)c(-c2nc3ccc(N)cc3[nH]2)c1` is “inactive”; for `c1ccc(CCNc2nc3ccccc3s2)cc1` it is “inactive”. Turning to `CC(=O)Nc1ccc(C(=O)N2CCN(C(=O)c3ccco3)CC2)cc1`, the result was inactive. As for `Cc1cccnc1N(C(=O)Nc1ccccc1)C1=NCC(C)(C)S1`, the compound was classed as inactive.

`CN1C(=O)/C(=C/c2cccn2-c2ccc3ccccc3c2)C(=O)NC1=S`: the compound was classed as inactive. As for `CCOc1cc(/C=C2/NC(=O)N(CC(=O)Nc3cccc(C)c3)C2=O)ccc1OC`, the compound was classed as inactive.

With `COc1ccc(C(C)C)cc1S(=O)(=O)Nc1ccc(Cl)cn1`, the compound was classed as inactive.
